In the supplement of paper PMC10849652:
The full data set covers some 8,800 targets. This sample favours those with a hit. About 0.5% of all pairs of compound and target were hits.

What was measured:
Experiment in all cases: log2 fold change, soluble protein after heating vs DMSO (PISA); higher = thermal stabilisation; K562 lysate, 10 uM; active = over 0.2 and 3.5 SD of the protein, either way, in both replicates (recomputed)
alvocidib = compound: CN1CC[C@H](c2c(O)cc(O)c3c(=O)cc(-c4ccccc4Cl)oc23)[C@H](O)C1 [alvocidib]
Summary of the method: (§1)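 Quantification was by TMTpro 16plex LC-MS/MS with equalised channel sums, applied to the supernatant after 21,000xg for 90 min. Samples were crude K562 extract at 1 mg/mL protein in PBS pH 7.4 with 1 mM MgCl2, treated with 10 μM compound for 30 min, heated for 3 min across 48°C-58°C, pooled and brought to 0.5% NP-40 at 4°C. Values are log-two fold changes in thermal stability relative to solvent controls, from duplicates.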

Tubastatin A = compound: CN1CCc2c(c3ccccc3n2Cc2ccc(C(=O)NO)cc2)C1 [Tubastatin A]
Summary of the method: as §1

[1] = compound: CNC(=O)C1=CC=CC=C1NC2=NC(=NC=C2Cl)NC3=C(C=C(C=C3)N4CCOCC4)OC
Summary of the method: as §1

defactinib = compound: CNC(=O)c1ccc(Nc2ncc(C(F)(F)F)c(NCc3nccnc3N(C)S(C)(=O)=O)n2)cc1 [defactinib]
Summary of the method: as §1

[2] = compound: CNc1nc(-c2ccc3c(N)n[nH]c3c2)cc(N2C[C@@H](C(=O)NC3CCCCC3)CC[C@H]2C)n1
Summary of the method: as §1

encorafenib = compound: COC(=O)N[C@@H](C)CNc1nccc(-c2cn(C(C)C)nc2-c2cc(Cl)cc(NS(C)(=O)=O)c2F)n1 [encorafenib]
Summary of the method: as §1

[3] = compound: COC(=O)[C@H](CCSC)NC(=O)C1=C(C=C(C=C1)NC[C@H](CS)N)C2=CC=CC=C2
Summary of the method: as §1

alisertib = compound: COc1cc(Nc2ncc3c(n2)-c2ccc(Cl)cc2C(c2c(F)cccc2OC)=NC3)ccc1C(=O)O [alisertib]
Summary of the method: as §1

[4] = compound: COc1cc2nc(-c3cc(F)ccc3O)nc(N[C@@H]3CNC[C@H]3C(C)(C)O)c2cc1OC
Summary of the method: as §1

gefitinib = compound: COc1cc2ncnc(Nc3ccc(F)c(Cl)c3)c2cc1OCCCN1CCOCC1 [gefitinib]
Summary of the method: as §1

Measured: log2 fold change

UBR4 (UniProt Q5T4S7)
inactive: alvocidib 0.009 | Tubastatin A -0.06 | [1] 0.006 | defactinib 0.006 | [2] -0.034 | encorafenib 0.003 | [3] 0.018 | alisertib 0.001 | [4] 0.001 | gefitinib -0.029

TUBB1 (UniProt Q9H4B7)
inactive: alvocidib 0.026 | Tubastatin A -0.059 | [1] 0.021 | defactinib 0.07 | [2] -0.005 | encorafenib -0.015 | [3] 0.071 | alisertib -0.013 | [4] -0.034 | gefitinib -0.047

UBE2D1 (UniProt P51668)
Chain of UniProt P51668 (P51668 whole entry, looked up): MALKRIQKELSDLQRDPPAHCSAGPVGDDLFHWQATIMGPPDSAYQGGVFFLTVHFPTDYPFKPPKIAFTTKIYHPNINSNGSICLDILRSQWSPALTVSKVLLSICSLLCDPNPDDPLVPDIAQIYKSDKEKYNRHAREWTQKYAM
inactive: alvocidib 0.003 | Tubastatin A -0.045 | [1] 0.06 | defactinib 0.028 | [2] -0.027 | encorafenib -0.025 | [3] -0.042 | alisertib 0.028 | [4] -0.036 | gefitinib 0.106

THADA (UniProt Q6YHU6)
Chain of UniProt Q6YHU6 (Q6YHU6 whole entry, looked up): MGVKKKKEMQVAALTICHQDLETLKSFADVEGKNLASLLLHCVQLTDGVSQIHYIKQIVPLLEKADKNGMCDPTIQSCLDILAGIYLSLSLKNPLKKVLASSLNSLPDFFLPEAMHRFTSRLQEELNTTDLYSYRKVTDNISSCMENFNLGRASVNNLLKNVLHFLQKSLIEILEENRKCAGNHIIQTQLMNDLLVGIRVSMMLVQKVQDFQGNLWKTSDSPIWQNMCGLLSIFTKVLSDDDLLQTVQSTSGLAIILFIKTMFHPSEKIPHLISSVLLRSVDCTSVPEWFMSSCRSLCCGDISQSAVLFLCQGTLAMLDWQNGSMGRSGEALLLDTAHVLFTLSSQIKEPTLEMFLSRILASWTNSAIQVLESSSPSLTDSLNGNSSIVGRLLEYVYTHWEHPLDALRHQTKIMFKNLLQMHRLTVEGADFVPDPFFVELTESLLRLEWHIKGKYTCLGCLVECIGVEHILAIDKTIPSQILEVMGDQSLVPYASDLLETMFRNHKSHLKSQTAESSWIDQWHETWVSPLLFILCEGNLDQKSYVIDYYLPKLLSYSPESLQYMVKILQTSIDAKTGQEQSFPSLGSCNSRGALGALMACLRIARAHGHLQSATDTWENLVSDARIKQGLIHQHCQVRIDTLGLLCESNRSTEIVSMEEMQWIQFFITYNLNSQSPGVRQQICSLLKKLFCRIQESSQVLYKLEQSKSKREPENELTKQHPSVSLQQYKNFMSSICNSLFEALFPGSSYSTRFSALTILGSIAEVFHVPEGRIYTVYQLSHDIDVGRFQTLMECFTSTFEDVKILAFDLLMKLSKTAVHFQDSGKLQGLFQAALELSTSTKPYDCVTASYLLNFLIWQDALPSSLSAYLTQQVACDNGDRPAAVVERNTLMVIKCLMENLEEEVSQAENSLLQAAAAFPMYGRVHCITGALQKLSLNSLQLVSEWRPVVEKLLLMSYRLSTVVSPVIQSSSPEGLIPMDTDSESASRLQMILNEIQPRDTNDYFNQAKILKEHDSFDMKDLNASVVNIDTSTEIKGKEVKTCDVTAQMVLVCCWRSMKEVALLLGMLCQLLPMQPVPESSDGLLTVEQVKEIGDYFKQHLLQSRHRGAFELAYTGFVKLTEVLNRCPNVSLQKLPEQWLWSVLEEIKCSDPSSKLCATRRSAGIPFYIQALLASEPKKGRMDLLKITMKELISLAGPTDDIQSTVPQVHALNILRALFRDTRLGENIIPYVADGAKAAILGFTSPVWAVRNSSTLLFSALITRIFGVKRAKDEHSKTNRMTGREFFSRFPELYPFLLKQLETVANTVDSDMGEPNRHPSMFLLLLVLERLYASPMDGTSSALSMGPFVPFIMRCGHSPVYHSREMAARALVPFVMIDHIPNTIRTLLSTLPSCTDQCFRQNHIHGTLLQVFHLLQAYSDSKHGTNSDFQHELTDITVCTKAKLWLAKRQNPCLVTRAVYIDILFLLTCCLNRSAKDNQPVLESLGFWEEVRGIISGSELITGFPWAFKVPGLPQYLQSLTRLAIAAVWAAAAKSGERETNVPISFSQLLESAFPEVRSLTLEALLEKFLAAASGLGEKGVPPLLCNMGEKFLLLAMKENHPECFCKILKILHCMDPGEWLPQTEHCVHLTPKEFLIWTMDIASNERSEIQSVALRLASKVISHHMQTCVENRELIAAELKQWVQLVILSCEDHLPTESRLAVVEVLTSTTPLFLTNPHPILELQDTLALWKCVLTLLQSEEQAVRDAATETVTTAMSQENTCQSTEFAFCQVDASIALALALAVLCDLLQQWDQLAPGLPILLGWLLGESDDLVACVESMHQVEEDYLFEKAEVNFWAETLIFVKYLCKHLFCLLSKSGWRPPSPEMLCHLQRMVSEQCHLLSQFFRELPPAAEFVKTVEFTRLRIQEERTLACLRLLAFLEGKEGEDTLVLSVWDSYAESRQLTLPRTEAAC
inactive: alvocidib -0.002 | Tubastatin A -0.165 | [1] 0.008 | defactinib 0.014 | [2] -0.013 | encorafenib 0.022 | [3] 0.031 | alisertib 0.01 | [4] 0.012 | gefitinib 0.001

TOR3A (UniProt Q9H497)
inactive: alvocidib 0.01 | Tubastatin A -0.016 | [1] 0.004 | defactinib 0.01 | [2] 0.019 | encorafenib 0.006 | [3] -0.006 | alisertib 0.032 | [4] -0.367 | gefitinib 0.018

TFCP2 (UniProt Q12800)
inactive: alvocidib 0.015 | Tubastatin A -0.215 | [1] 0.169 | defactinib 0.003 | [2] 0.009 | encorafenib 0.093 | [3] 0.044 | alisertib 0.019 | [4] -0.049 | gefitinib -0.033

UGDH (UniProt O60701)
inactive: alvocidib 0.023 | Tubastatin A -0.151 | [1] 0.015 | defactinib 0.071 | [2] -0.132 | encorafenib 0.047 | [3] 0.037 | alisertib -0.025 | [4] -0.004 | gefitinib -0.042

TRNAU1AP (UniProt Q9NX07)
Chain of UniProt Q9NX07 (Q9NX07 whole entry, looked up): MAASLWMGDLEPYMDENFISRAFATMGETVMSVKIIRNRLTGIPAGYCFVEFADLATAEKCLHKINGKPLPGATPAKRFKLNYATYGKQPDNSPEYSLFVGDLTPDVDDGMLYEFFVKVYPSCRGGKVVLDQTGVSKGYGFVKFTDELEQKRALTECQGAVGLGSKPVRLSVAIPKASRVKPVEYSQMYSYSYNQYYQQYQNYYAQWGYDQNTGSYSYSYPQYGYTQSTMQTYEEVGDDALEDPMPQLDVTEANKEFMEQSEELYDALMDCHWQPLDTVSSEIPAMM
inactive: alvocidib -0.059 | Tubastatin A -0.08 | [1] 0.015 | defactinib -0.192 | [2] -0.039 | encorafenib 0.045 | [3] 0.034 | alisertib 0.098 | [4] -0.007 | gefitinib -0.019

UBR3 isoform 4 (UniProt Q6ZT12)
inactive: alvocidib 0.012 | Tubastatin A -0.155 | [1] 0.074 | defactinib -0.062 | [2] -0.03 | encorafenib -0.006 | [3] 0.054 | alisertib -0.005 | [4] 0.005 | gefitinib 0.018

TRAPPC10 (UniProt P48553)
inactive: alvocidib -0.034 | Tubastatin A -0.074 | [1] 0.01 | defactinib -0.034 | [2] 0.011 | encorafenib 0.009 | [3] -0.047 | alisertib 0.015 | [4] -0.001 | gefitinib -0.029

TRIP12 isoform 2 (UniProt Q14669)
inactive: alvocidib 0.018 | Tubastatin A -0.035 | [1] 0.002 | defactinib 0.045 | [2] -0.17 | encorafenib 0.049 | [3] -0.018 | alisertib 0.019 | [4] -0.122 | gefitinib 0.005

TNKS (UniProt O95271)
inactive: alvocidib -0.223 | Tubastatin A -0.087 | [1] 0.04 | defactinib -0.013 | [2] -0.031 | encorafenib -0.078 | [3] 0.022 | alisertib -0.002 | [4] -0.072 | gefitinib -0.069

TXNRD2 (UniProt Q9NNW7)
Chain of UniProt Q9NNW7 (Q9NNW7 whole entry, looked up): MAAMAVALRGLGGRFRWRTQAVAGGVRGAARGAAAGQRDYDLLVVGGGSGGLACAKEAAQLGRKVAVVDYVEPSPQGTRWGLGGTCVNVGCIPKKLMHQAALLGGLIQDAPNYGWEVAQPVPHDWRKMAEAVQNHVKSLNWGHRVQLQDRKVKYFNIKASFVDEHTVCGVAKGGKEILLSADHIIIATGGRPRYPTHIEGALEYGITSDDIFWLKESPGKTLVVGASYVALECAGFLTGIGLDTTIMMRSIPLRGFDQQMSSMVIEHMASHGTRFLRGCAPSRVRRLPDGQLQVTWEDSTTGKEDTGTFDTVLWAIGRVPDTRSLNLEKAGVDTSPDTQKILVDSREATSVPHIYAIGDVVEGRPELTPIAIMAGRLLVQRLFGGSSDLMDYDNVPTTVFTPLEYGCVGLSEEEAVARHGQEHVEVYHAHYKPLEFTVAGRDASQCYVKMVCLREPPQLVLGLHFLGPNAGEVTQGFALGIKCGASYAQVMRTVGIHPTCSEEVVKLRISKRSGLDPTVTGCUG
inactive: alvocidib -0.006 | Tubastatin A 0.021 | [1] 0.018 | defactinib 0.015 | [2] 0.007 | encorafenib 0.039 | [3] -0.034 | alisertib 0 | [4] 0.008 | gefitinib -0.064

TMEM70 (UniProt Q9BUB7)
inactive: alvocidib -0.037 | Tubastatin A -0.015 | [1] -0.025 | defactinib -0.001 | [2] -0.056 | encorafenib 0.021 | [3] -0.002 | alisertib 0.024 | [4] -0.041 | gefitinib -0.036

TBCE (UniProt Q15813)
inactive: alvocidib -0.008 | Tubastatin A -0.162 | [1] -0.026 | defactinib 0.031 | [2] -0.028 | encorafenib -0.008 | alisertib -0.008 | [4] -0.006 | gefitinib -0.006
active: [3] 0.265

TSPAN13 (UniProt O95857)
inactive: alvocidib -0.26 | Tubastatin A 0.046 | [1] -0.042 | defactinib 0.017 | [2] 0.299 | encorafenib -0.007 | [3] 0.049 | alisertib 0.003 | [4] 0.043 | gefitinib -0.003

TP53RK (UniProt Q96S44)
inactive: alvocidib -0.012 | Tubastatin A 0.054 | [1] -0.037 | defactinib 0.019 | [2] -0.026 | encorafenib 0.028 | [3] 0.025 | alisertib 0.001 | [4] 0.002 | gefitinib -0.042

TPM1 (UniProt H7BYY1)
inactive: alvocidib 0.027 | Tubastatin A 0.092 | [1] 0.007 | defactinib 0 | [2] 0.022 | encorafenib 0.056 | [3] -0.023 | alisertib -0.048 | [4] -0.04 | gefitinib 0.076

TGFBRAP1 (UniProt Q8WUH2)
inactive: alvocidib -0.026 | Tubastatin A -0.153 | [1] 0 | defactinib 0.005 | [2] -0.012 | encorafenib -0.015 | [3] -0.174 | alisertib 0.011 | [4] -0.025 | gefitinib -0.025

THOC5 (UniProt Q13769)
Chain of UniProt Q13769 (Q13769 whole entry, looked up): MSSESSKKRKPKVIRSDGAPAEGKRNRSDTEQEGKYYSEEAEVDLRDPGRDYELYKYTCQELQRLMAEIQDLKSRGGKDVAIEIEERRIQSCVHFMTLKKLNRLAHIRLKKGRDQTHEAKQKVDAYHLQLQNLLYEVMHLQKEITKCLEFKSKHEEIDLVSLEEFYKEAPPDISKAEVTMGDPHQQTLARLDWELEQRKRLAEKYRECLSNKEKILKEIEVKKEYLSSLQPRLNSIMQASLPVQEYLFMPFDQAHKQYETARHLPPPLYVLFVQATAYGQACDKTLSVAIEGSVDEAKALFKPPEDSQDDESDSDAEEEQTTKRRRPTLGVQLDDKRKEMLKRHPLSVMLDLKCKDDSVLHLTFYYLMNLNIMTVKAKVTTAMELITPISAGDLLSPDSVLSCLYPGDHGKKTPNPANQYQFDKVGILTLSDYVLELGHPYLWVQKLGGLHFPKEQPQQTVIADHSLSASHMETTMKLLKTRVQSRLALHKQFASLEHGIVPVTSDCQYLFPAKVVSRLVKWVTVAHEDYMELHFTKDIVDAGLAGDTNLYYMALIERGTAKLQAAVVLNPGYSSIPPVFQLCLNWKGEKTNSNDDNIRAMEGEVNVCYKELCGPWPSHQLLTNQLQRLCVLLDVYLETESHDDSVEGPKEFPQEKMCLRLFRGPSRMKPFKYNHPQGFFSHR
inactive: alvocidib -0.027 | Tubastatin A -0.025 | [1] -0.021 | defactinib -0.008 | [2] -0.016 | encorafenib 0.005 | [3] 0.062 | alisertib 0.059 | [4] 0.006 | gefitinib -0.018

UBE2L6 (UniProt O14933)
Chain of UniProt O14933 (O14933 whole entry, looked up): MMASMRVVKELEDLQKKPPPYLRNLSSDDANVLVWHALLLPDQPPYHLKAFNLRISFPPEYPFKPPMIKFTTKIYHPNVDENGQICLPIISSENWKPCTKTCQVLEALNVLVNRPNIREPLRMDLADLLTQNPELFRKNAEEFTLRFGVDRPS
active: [3] -0.36
inactive: alvocidib 0.034 | Tubastatin A -0.051 | [1] 0.082 | defactinib 0.065 | [2] -0.005 | encorafenib 0.06 | alisertib 0.004 | [4] -0.026 | gefitinib 0.092

TPP2 (UniProt P29144)
inactive: alvocidib 0.018 | Tubastatin A -0.028 | [1] -0.014 | defactinib -0.014 | [2] -0.03 | encorafenib 0 | [3] 0.068 | alisertib -0.02 | [4] 0 | gefitinib 0.008

UFSP2 (UniProt Q9NUQ7)
inactive: alvocidib 0.034 | Tubastatin A 0.024 | [1] -0.045 | defactinib 0.022 | [2] -0.036 | encorafenib 0.031 | [3] 0.055 | alisertib 0.019 | [4] 0.035 | gefitinib -0.031

UFM1 (UniProt P61960)
Chain of UniProt P61960 (P61960 whole entry, looked up): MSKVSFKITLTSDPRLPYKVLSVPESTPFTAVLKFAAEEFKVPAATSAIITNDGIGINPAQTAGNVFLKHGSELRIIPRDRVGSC
inactive: alvocidib 0.253 | Tubastatin A 0.102 | [1] 0.037 | defactinib 0.136 | [2] 0.088 | encorafenib 0.023 | [3] -0.076 | alisertib 0.038 | [4] -0.08 | gefitinib -0.116

TMEM87B (UniProt Q96K49)
inactive: alvocidib 0.035 | Tubastatin A 0.044 | [1] -0.035 | defactinib -0.032 | [2] -0.045 | encorafenib -0.055 | [3] 0.017 | alisertib 0.004 | [4] 0.031 | gefitinib 0.018

TLK2 isoform 2 (UniProt Q86UE8)
inactive: alvocidib -0.027 | Tubastatin A -0.07 | [1] -0.03 | defactinib 0.117 | [2] -0.071 | encorafenib 0.046 | [3] -0.063 | alisertib -0.01 | [4] 0.041 | gefitinib -0.004

TECR (UniProt Q9NZ01)
Chain of UniProt Q9NZ01 (Q9NZ01 whole entry, looked up): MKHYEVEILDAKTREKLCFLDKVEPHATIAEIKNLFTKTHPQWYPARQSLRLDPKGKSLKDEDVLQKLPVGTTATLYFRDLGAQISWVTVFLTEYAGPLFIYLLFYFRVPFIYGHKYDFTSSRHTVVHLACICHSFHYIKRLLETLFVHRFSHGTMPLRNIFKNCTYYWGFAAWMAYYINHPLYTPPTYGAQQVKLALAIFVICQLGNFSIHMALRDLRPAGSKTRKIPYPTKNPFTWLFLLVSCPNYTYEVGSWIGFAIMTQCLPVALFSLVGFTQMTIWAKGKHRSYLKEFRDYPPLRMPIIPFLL
inactive: alvocidib 0.05 | Tubastatin A -0.015 | [1] -0.046 | defactinib 0.052 | [2] -0.008 | encorafenib 0.068 | [3] -0.104 | alisertib 0.053 | [4] 0.048 | gefitinib -0.008

UBR1 (UniProt Q8IWV7)
inactive: alvocidib -0.018 | Tubastatin A -0.026 | [1] 0.009 | defactinib 0.001 | [2] -0.03 | encorafenib 0.033 | [3] 0.055 | alisertib 0.003 | [4] -0.007 | gefitinib 0.016

TRIM56 (UniProt Q9BRZ2)
Chain of UniProt Q9BRZ2 (Q9BRZ2 whole entry, looked up): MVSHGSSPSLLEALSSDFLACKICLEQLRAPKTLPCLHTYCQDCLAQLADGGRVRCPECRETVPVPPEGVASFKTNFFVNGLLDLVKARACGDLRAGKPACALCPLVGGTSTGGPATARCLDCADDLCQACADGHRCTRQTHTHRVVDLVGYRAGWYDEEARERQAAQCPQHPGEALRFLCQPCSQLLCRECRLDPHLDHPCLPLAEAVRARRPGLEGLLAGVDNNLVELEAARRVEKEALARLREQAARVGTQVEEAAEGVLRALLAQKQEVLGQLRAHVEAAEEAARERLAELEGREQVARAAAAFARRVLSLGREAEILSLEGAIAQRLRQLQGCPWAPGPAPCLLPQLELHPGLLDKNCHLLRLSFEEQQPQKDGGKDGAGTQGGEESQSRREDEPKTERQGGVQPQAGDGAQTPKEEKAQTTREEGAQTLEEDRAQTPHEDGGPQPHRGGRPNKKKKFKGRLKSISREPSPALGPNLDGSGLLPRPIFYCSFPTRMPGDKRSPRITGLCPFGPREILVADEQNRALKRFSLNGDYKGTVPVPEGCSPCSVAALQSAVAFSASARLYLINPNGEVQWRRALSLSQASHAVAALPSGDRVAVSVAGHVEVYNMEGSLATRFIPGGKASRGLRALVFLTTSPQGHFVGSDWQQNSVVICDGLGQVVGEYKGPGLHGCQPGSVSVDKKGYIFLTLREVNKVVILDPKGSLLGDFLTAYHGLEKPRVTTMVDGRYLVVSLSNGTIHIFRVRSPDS
inactive: alvocidib -0.013 | Tubastatin A -0.13 | [1] 0.067 | defactinib 0.008 | [2] -0.059 | encorafenib 0.068 | [3] -0.21 | alisertib 0.04 | [4] 0.001 | gefitinib -0.01

TUBA1B (UniProt P68363)
inactive: alvocidib -0.027 | Tubastatin A -0.056 | [1] 0.019 | defactinib -0.03 | [2] 0.003 | encorafenib -0.004 | [3] 0.085 | alisertib 0.026 | [4] -0.004 | gefitinib 0.013
